ALOX12 inh – Primary qHTS assay for inhibitors of human arachidonate 12S-lipoxygenase (ALOX12): Round 2. Polyunsaturated fatty acid lipoxygenase ALOX12 (Homo sapiens), P18054. Potency, µM (highest dose often 108 µM), usual class: inhibitors. purified 12hLO, xylenol orange hydroperoxide absorbance. 1.1% of 580,000 active. AID 1671190, 2021
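Purified human 12hLO (150 nM final) in 25 mM Hepes, 0.01% Triton X-100, pH 7.0 was preincubated 15 min at room temperature with compound. Then 40 uM arachidonic acid was added, 30 min. Hydroperoxide was read by Fe-XO absorbance ratio 573/405 nm.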
EPAC1 antag – qHTS for Antagonist of cAMP-regulated guanine nucleotide exchange factor 3 (EPAC1): primary screen. EPAC1 GEF assay, Rap1b-BODIPY-GDP exchange fluorescence. 0.14% of 360,000 active. Potency, µM (doses to about 115 µM), usual class: inhibitors; also: nearly all actives have a fitted effect of over 50% in size
EPAC1 ag – qHTS for Agonist of cAMP-regulated guanine nucleotide exchange factor 3 (EPAC1): primary screen; Rap guanine nucleotide exchange factor 3 (Homo sapiens), O95398; EPAC1 agonist qHTS, biochemical assay; response scale: 100% = response to 6.5 mM cAMP; Potency, µM (series often up to 154 µM), usual class: activators; 0.073% of 360,000 active; AID 720707, 2013; also: nearly all actives have a fitted effect of over 60% in size
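Multi-concentration qHTS readout: loss of Rap1B-bound BODIPY-GDP fluorescence driven by 100 nM EPAC1 with excess GDP (50 uM), monitored kinetically at room temperature; agonist response expressed relative to 6.5 mM cAMP.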
EPAC2 agonist – qHTS for Agonist of cAMP-regulated guanine nucleotide exchange factor 4 (EPAC2): primary screen. EPAC2 activation, biochemical qHTS; response scale: 100% = 6.5 mM cAMP response. 0.079% of 360,000 active. AID 720711, 2013. Potency, µM (series often up to 154 µM), hits mostly activators; also: nearly all actives have a fitted effect of over 50% in size
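Nucleotide exchange monitored as fluorescence drop when BODIPY-GDP leaves Rap1B. Reaction: 100 nM EPAC2, 250 nM RAP1B-BODIPY-GDP, 50 uM GDP, room temperature, kinetic read over 30 min. Activity expressed relative to 6.5 mM cAMP.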
USP1 inh – Inhibitors of USP1/UAF1: Primary Screen; recombinant USP1/UAF1, Ub-Rhodamine cleavage fluorescence; Potency, µM (top dose mostly 57.1 µM), hits mostly inhibitors; 0.23% of 390,000 active; Ubiquitin carboxyl-terminal hydrolase 1 (Homo sapiens), O94782; also: nearly all actives have a fitted effect of over 60% in size
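USP1/UAF1 complex (1 nM) preincubated 15 min at room temperature with compound, then Ub-Rho substrate (150 nM final) added. Kinetic fluorescence at 480/540 nm over 6 reads at 60 s intervals; 50 mM HEPES pH 7.8, 0.5 mM EDTA, 0.1 mg/ml BSA, 1 mM TCEP, 0.01% Tween-20.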
EPAC2 antagonist – qHTS for Antagonist of cAMP-regulated guanine nucleotide exchange factor 2 (EPAC2): primary screen | AID 720708, 2013 | Potency, µM (series often up to 114 µM), usual class: inhibitors | 0.18% of 360,000 active | EPAC2 GEF exchange of Rap1B-BODIPY-GDP, fluorescence; also: nearly all actives have a fitted effect of over 45% in size
A number is an active result; n = inactive; u = inconclusive; x = no result given; ! = not active in a repeat; [ ] = dose if it differs, or a comment. A selection: hits, their analogues and other compounds. The true share with any hit is near 1.3%. Calls follow the shape of the dose curve; as a rule, active = well fitted curve in the direction sought with a large enough effect; inconclusive = small, poorly fitted or top-dose-only effect, or another doubt; inactive = no such curve, though single readings can be large; an effect the other way counts as inactive or inconclusive.

SMILES | ALOX12 inh | EPAC1 antag | EPAC1 ag | EPAC2 agonist | USP1 inh | EPAC2 antagonist
Cc1ccc2nc(/C(C#N)=C/c3ccc(O)c(O)c3)[nH]c2c1 | 7.1µM | u | n | n | n | n
CNc1ccc(/C=C(\CCC(=O)O)c2nc3ccccc3s2)cc1[N+](=O)[O-] | n | 45µM | u | n | n | n
O=C1Nc2cc(C(=O)N3CCN(c4ccccc4)CC3)ccc2N2CCCCC12 (centres undefined) | n | x | x | x | x | x
CC(=O)c1c(C)[nH]c(-c2ccccc2)nc1=S | n | n | n | n | n | n
O=C1NCc2ccccc2CC12CCN(Cc1ccc([N+](=O)[O-])cc1)C2 (centres undefined) | 50µM | x | x | x | x | x
Cc1ccc(-n2sc3cc(F)ccc3c2=O)c(C)c1 | 0.4µM | n | n | n | u | n
Cc1ccc(S(=O)(=O)CS(=O)(=O)c2ccc(C)cc2)cc1 | n | n | n | n | n | n
c1ccc2oc(-c3ccn[nH]3)cc2c1 | n | n | n | n | n | n
Cc1ccccc1Nc1n[nH]c(=S)s1 | u | n | n | n | n | n
CCOc1ccc(NC2=NCC(=O)N2Cc2cccs2)cc1 | 35µM | n | n | n | n | n
Cc1ccc(C(=O)N2CCC3(CC2)NC(=O)N(c2cccc(Cl)c2)N3)c(C)c1 | 1.4µM | x | x | x | x | x
COc1ccc(Cl)c2sc(N(CCN(C)C)C(=O)CCS(=O)(=O)c3ccc(C)cc3)nc12 | 15.8µM | n | n | n | n | n
O=C(/C=C/c1cc2ccccc2nc1N1CCOCC1)c1cccc(O)c1 | 16µM | x | x | x | x | x
O=S(=O)(Nc1ccc(C(O)(C(F)(F)F)C(F)(F)F)cc1)c1cccc2ccccc12 | 44.7µM | n | n | n | x | n
Cc1ccc(S(=O)(=O)N2CCCCC2)cc1C(=O)NCCC1=CCCCC1 | n | n | 112µM | n | n | n
CCOc1ccc(/C(O)=C2/C(=O)C(=O)N(c3ncccn3)C2c2ccc(Cl)cc2)cc1 (centres undefined) | n | n | n | n | n | n
COc1cc(/C=N\NC(=O)c2ccc(-c3ccccc3)cc2)ccc1OCC(N)=O | n | n | n | n | n | n
CCCOc1ccc(NC(=O)CC2SCCNC2=O)cc1 (centres undefined) | n | x | x | x | x | x
CC(C)CNc1nc(-c2ccc3c(c2)CCC(=O)N3)cs1 | 13µM | x | x | x | x | x
Cc1nn(-c2ccc(C(F)(F)F)cc2)c(C)c1[C@@H]1C=C[C@@H](NC(=O)NC(C)C)C1 | 11.2µM | x | x | x | x | x
OC1(CN2CCN(c3nccs3)CC2)CNCCOC1 (centres undefined) | 10µM | x | x | x | x | x
CN(Cc1ccc(-c2ccc(Cl)cc2)o1)C(=O)CSc1nnc(C2CC2)n1Cc1ccco1 | 15.8µM | x | x | x | x | x
CC1CCCC2(C1)NC(=S)N(c1ccccc1)N2 (centres undefined) | u | n | n | n | n | n
c1cncc(-c2ccc3ncnc(NC4CCNCC4)c3c2)c1 | n | x | x | x | x | x
COCCSc1ccccc1C(=O)Nc1nccs1 | 14.1µM | n | n | n | n | n
SMILES | ALOX12 inh | EPAC1 antag | EPAC1 ag | EPAC2 agonist | USP1 inh | EPAC2 antagonist
COC(=O)c1sc2ncccc2c1OCc1cccc(Cl)c1 | n | n | n | n | n | n
CCN1/C(=C/C=C/c2oc3ccc(-c4ccccc4)cc3[n+]2CC)Oc2ccc(-c3ccccc3)cc21 | u | n | 40µM | 63µM | x | n
CCCN(CC(=O)Nc1ccccc1OC)C(=O)c1cc(-c2ccccc2)nn1-c1ccccc1 | 45µM | n | n | n | n | n
Cc1ccc(NC(=O)Cn2cnnc2C#N)cc1C | n | x | x | x | x | x
O=C1c2ccccc2C(=O)c2c(O)c(O)cc(O)c21 | 31.6µM! | u | n | n | n | n
COc1ccccc1CC(=O)NCc1cccc(C(F)(F)F)c1 | n | x | x | x | x | x
O=C(Nc1ccc2oc(-c3cccnc3)nc2c1)c1ccc(Cl)cc1 | n | x | x | x | x | x
CC(C)c1ccc(O)c(NC(=S)NC(=O)c2ccc3c(c2)OCO3)c1 | 12.6µM | n | n | n | n | n
COC1CCN(C(=O)c2ccnc(-c3nnc4ccc(Nc5ccccc5)nn34)c2)CC1 | n | x | x | x | x | x
N#C/C(=C/c1ccc(OC(F)F)cc1)C(N)=S | 32µM | x | x | x | x | x
O=c1c2cc(F)ccc2sn1-c1ccccc1Cl | 0.45µM | n | n | n | n | n
O=C(c1n[nH]c(=O)c2ccccc12)N1CCC(Cc2ccccc2)CC1 | n | x | x | x | x | x
Nn1cnnc1N/N=C/c1ccc(Cl)c([N+](=O)[O-])c1 | n | 16µM | n | n | u | n
CC(C)c1nc2cc(NC3CCCCNC3=O)ccc2o1 (centres undefined) | n | x | x | x | x | x
CN1/C(=C/c2cccc[n+]2CCO)Sc2ccccc21 | 45µM | n | n | n | n | n
Cc1ccc(N2NC3(CCN(C(N)=O)CC3)NC2=O)cc1 | u | n | n | n | n | n
COC(=O)C1=C(N)Oc2c(oc(CO)cc2=O)C1c1ccc(F)cc1F (centres undefined) | n | x | x | x | x | x
Cc1ccc2nc(C3=C(O)CN(c4cc(Cl)cc(Cl)c4)C3=N)[nH]c2c1 | n | x | x | x | x | x
Cc1csc(NC(=O)c2cc(-c3ccco3)nc3ccccc23)n1 | 25.1µM | n | n | n | n | n
Cc1ccsc1C(=O)N1CCC2(CC1)NC(=O)N(c1ccc(F)cc1)N2 | 2.2µM | x | x | x | x | x
c1coc(-c2nc3nccc(-c4ccc5c(c4)OCCCO5)n3n2)c1 | n | x | x | x | x | x
CCOC(=O)c1ccc(N2C(=O)c3n[nH]c(-c4ccco4)c3C2c2cccc([N+](=O)[O-])c2)cc1 (centres undefined) | 32µM | n | n | n | n | n
Fc1ccc(CNC(=S)NCc2ccc(F)cc2)cc1 | u | n | n | n | u | n
O=C(Nc1ccc(-c2noc(/C=C/c3ccccc3)n2)cc1)c1ccc(Br)o1 | 28µM | x | x | x | x | x
CC1CCCN(S(=O)(=O)NCc2ccnc(N3CCN(c4ccc(F)cc4)CC3)c2)C1 (centres undefined) | n | x | x | x | x | x
SMILES | ALOX12 inh | EPAC1 antag | EPAC1 ag | EPAC2 agonist | USP1 inh | EPAC2 antagonist
CC(=O)Nc1ccc(CN2CCC3(Cc4ccccc4CNC3=O)C2)cc1 (centres undefined) | n[6.33 µM] | x | x | x | x | x
CCCc1c(CC)c(=N)c2ccccc2n1C | 5µM | n | n | n | n | n
COc1cccc(C2C3CN(C)CC=C3C(C#N)=C(N)C2(C#N)C#N)c1OC (centres undefined) | n | n | n | n | u | n
NS(=O)(=O)c1ccc(NS(=O)(=O)c2ccc(NC(=S)Nc3ccccc3)cc2)cc1 | n | n | n | n | n | n
Cc1ccc(/C(=N/Nc2nc3ccccc3s2)C2=C(O)c3ccccc3C2=O)cc1 | 3.5µM | n | n | n | n | n
CC1=C[C@@H](CN2CCOCC2)[C@H](C(C)C)C[C@H]1Cc1nnc(-c2ccccc2F)o1 | n | x | x | x | x | x
CC(C(=O)Nc1cc([N+](=O)[O-])ccc1Cl)N1CCN(c2ccc(O)cc2)CC1 (centres undefined) | u | n | n | n | n | n

Screening data (PubChem)
